Sampled rows, rich in hits. Any-hit rate of the full collection: about 32%.
CYP2C9 activ: increases human cytochrome P450 2C9 activity; activation factor at 5 µM; AID 1024; recombinant CYP2C9, luciferin-H conversion, luminescence; active compounds read high; factor 1 = untreated enzyme, 0 = blocked; P11712; 96,000 compounds, 1.4% hits;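 active = activation factor of 2 or more for CYP2C9 at a 5 µM dose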;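 note: 0 = sulfaphenazole-blocked wells and 1 = vehicle-only wells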
CYP2C19 act: cytochrome P450 2C19 (human) activation. recombinant CYP2C19, luciferin-H EGE luminescence; active compounds read high; 0 = fully inhibited enzyme, 1 = untreated enzyme. P33261. activation factor at 5 µM. 96,000 tested, under 10 active;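 active = activation factor of at least 2 at 5 µM in the primary screen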;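 note: 0 = wells with 2.5 mM tranylcypromine and 1 = vehicle-only wells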
Target sequence (P33261 whole entry, looked up): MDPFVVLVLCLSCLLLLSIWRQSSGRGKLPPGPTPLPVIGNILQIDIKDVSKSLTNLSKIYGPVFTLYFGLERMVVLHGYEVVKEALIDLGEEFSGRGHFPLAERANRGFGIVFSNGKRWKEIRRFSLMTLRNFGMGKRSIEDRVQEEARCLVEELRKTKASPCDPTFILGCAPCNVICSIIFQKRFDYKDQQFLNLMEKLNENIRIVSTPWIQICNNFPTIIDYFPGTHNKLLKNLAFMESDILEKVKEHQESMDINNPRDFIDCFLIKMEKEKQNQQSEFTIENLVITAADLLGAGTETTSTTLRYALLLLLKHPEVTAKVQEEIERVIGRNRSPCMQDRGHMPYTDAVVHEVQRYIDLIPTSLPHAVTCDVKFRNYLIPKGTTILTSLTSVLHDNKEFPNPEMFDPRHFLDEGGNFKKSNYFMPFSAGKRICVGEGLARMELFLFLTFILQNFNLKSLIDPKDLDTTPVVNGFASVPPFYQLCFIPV
PostGolgi ctrl: yeast control strain growth, post-Golgi counter-screen; efflux-deficient yeast background strain, growth absorbance A615, 16 h; inhibition, % at 10 µM; 98,000 compounds, 5% hits; AID 738
CYP2C19 inhib: inhibitors of human CYP2C19; inhibition, % at 5 µM; CYP2C19 Supersomes, luciferin-H EGE luminescence, 30 min; 96,000 compounds, 21% hits; AID 778; P33261;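 active = CYP2C19 inhibition above a set limit at 5 µM in the primary screen, cut at about 50% in these data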;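 note: plate controls were negative control wells for no effect and 2.5 mM tranylcypromine positive control for full effect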
CYP2C9 inhib: human CYP2C9 inhibition; 96,000 compounds, 20% hits; CYP2C9 Supersomes, luciferin-H conversion, luminescence; inhibition, % at 5 µM;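 active = blocking of liver enzyme CYP2C9 beyond about 50% at 5 µM, limit read from the data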
PostGolgi yeast: growth inhibition of a yeast mutant, post-Golgi transport screen. 98,000 compounds, 0.9% hits. inhibition, % at 10 µM. post-Golgi transport phenotypic cell assay;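 note: yeast cells grown in 1536-well plates; yeast grown about 18 h at 30C before absorbance read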
* marks the source's active call; other numbers are inactive results; x = not tested or not shown. Cut-off read from the data, not from the text of the source, unless noted: active = inhibition above about 30%; inactive = the rest.

SMILES | CYP2C9 activ | CYP2C19 act | PostGolgi ctrl | CYP2C19 inhib | CYP2C9 inhib | PostGolgi yeast
O=C(C1CCN(S(=O)(=O)N2CCC3(CC2)OCCO3)CC1)N1CCc2ccccc2C1 | 0.6 | 0.2 | 6.4 | 75.7* | 41.1 | -0.2
COc1ccc(C(=O)NCCCn2ccnc2)cc1 | 0.7 | 0.1 | 10.0 | 89.0* | 28.2 | -5.7
CCCn1c(CCNC(=O)c2cccs2)nc2ccccc21 | x | x | 5.6 | x | x | -1.2
CCOC(=O)c1[nH]c(C)c(C(=O)N2CCN(c3ccccc3)CC2)c1C | 0.5 | 0.7 | 7.0 | 34.6 | 54.6* | -1.8
O=C(NCCCn1ccnc1)c1cc(-c2cccs2)on1 | 0.5 | 0.2 | 9.8 | 79.3* | 47.7 | -3.5
COC(=O)C1ON2OC(C(=O)OC)C(C(=O)OC)C2C1CC(C)=O (configuration not stated) | 1 | 1 | -1.1 | -2.0 | 2.1 | 1.4
C=CCS(=O)(=O)c1nc2ccccc2s1 | 1.3 | 1 | 6.5 | -0.6 | -28.8 | 3.3
COc1ccccc1N(CN1CCCC1=O)C(=O)COc1ccccc1 | 0.9 | 0.9 | -1.2 | 8.3 | 7.4 | -3.2
C=CCn1c(SCCOc2ccc(OC)cc2)nnc1C(C)NC(=O)Cc1ccc(OC)cc1 (configuration not stated) | 0.3 | 0.2 | 7.4 | 76.7* | 67.8* | -10.5
Cc1cc(C)c(C(=O)C2OC(=O)C(C)(C)C(=O)C2(C)C)c(C)c1 (configuration not stated) | 0.1 | 0.1 | 2.6 | 91.9* | 89.5* | -8.6
CC1(C)CC(=O)C2=C(C1)c1c(ccc3ccccc13)NC2c1ccc(Br)o1 (configuration not stated) | 0 | 0.3 | 69.3* | 74.9* | 96.3* | 13.7
COc1ccc(Sc2cc(C(F)(F)F)nc(-c3ccccn3)n2)cc1 | 0.3 | 0.6 | 21.3 | 40.0 | 65.7* | -0.3
O/N=C/c1cc(Br)cc(Br)c1OCc1ccccc1 | 0.5 | 0.5 | 58.1* | 46.4 | 49.3 | 2.6
CCc1ccc2c(c1)C1(SC(NC(C)=O)=NN1C(C)=O)C(=O)N2C(C)C (configuration not stated) | 1.1 | 1 | 8.9 | -4.1 | -10.0 | 3.6
CC1(C)NC(=O)N(CC(O)CN(Cc2ccccc2)Cc2ccccc2)C1=O (configuration not stated) | 0.7 | 0.2 | 10.1 | 84.7* | 28.3 | -4.3
CC(C)(C)n1nnnc1C(c1cccc(C#N)c1)N1CCCCCC1 (configuration not stated) | 0.6 | 0.6 | 1.6 | 38.4 | 35.8 | 9.8
O=S(=O)(c1ccccc1)c1cnc(-c2cccnc2)nc1-c1ccc(Cl)cc1Cl | 0.6 | 0.6 | 23.9 | 37.3 | 45.0 | -6.2
CCN(C(=O)COc1cc(=O)n(C)c2ccccc12)c1cccc(Cl)c1 | 1.6 | 0.3 | 11.1 | 69.1* | -56.6 | -0.3
C=CCSC1=N/C(=C\c2ccsc2)C(=O)S1 | 0.9 | 1 | 1.2 | 2.4 | 12.1 | 0.0
O=C(CC(=O)N1CCN(c2ccccn2)CC1)Nc1ccc2nc3n(c(=O)c2c1)CCCCC3 | 0.2 | 0.7 | 2.1 | 28.4 | 77.6* | -0.2
COc1cnc(SCC(=O)O)[nH]c1=O | 1.1 | 1.1 | -1.0 | -7.7 | -5.8 | -3.8
CN(C)CCNc1oc(COc2cccc(Cl)c2)nc1C#N | 1.3 | 1.1 | 7.7 | -12.3 | -27.5 | 0.3
CN(c1cccc(NC(=O)CSc2ccc(Cl)cc2)c1)S(C)(=O)=O | 0.6 | 0.7 | 8.2 | 25.3 | 45.0 | -1.1
CN(C)CCN1C(=O)C(=O)/C(=C(/O)c2ccccc2)C1c1ccccc1F (configuration not stated) | 0.9 | 0.9 | 13.4 | 8.9 | 5.0 | 1.9
CC(=O)Oc1c(Cl)c(N2CCOCC2)c(OC(C)=O)c2ccccc12 | 0.7 | 0.5 | 9.1 | 52.0* | 25.8 | 14.9
SMILES | CYP2C9 activ | CYP2C19 act | PostGolgi ctrl | CYP2C19 inhib | CYP2C9 inhib | PostGolgi yeast
CC(C)(C)NS(=O)(=O)c1ccc(OCC(=O)NCCC2=CCCCC2)cc1 | 0.2 | 0.1 | -8.0 | 85.1* | 84.4* | -2.1
COc1ccc(OC)c(S(=O)(=O)N2CCC(C(=O)NCc3ccccc3)CC2)c1 | 3.7* | 0.7 | 14.6 | 25.1 | -267.6 | 4.2
COC(=O)C1CCN(C(=O)COc2cc3sc(C)nc3c3sccc23)CC1 | 1.1 | 0.8 | 20.9 | 21.9 | -11.1 | -5.9
Cc1nn(C)cc1CNC(=O)c1ccc(Br)o1 | 0.9 | 0.9 | 0.7 | 14.0 | 8.4 | -7.0
COc1ccc(CNC(=O)c2ccc(S(=O)(=O)N3CCCC3)cc2)cc1OC | 0.5 | 1 | 3.2 | 4.1 | 48.3 | 1.2
C=CCN(C(C)=O)C1CC(=O)N(c2ccc(OCCC)cc2)C1=O (configuration not stated) | 1 | 1 | 6.1 | -4.0 | 2.6 | -8.3
CCOc1ccc2nc(NC(=O)C(NS(=O)(=O)c3cccc4nsnc34)C(C)C)sc2c1 (configuration not stated) | 0.5 | 0.3 | 14.1 | 70.1* | 47.5 | 2.0
COc1ccc(C(=O)NCc2ccc(C)cc2)cc1S(=O)(=O)N1CCCc2ccccc21 | 0.3 | 0.3 | 23.4 | 67.1* | 74.1* | 3.7
O=C(NCCOC(=O)C1COc2ccccc2O1)C1COc2ccccc2O1 (configuration not stated) | 0.3 | 0.1 | -4.3 | 88.4* | 69.4* | -7.1
COc1ccc(OC)c(-c2cc(C(=O)NCCCn3ccnc3)no2)c1 | 0.8 | 0.2 | -2.4 | 75.1* | 21.8 | -4.2
CC(C)c1[nH]nc2c1C(Cc1ccccc1)C(C#N)=C(N)O2 (configuration not stated) | 0.4 | 0 | 10.2 | 95.2* | 57.3* | -3.3
CCOC(=O)Cn1c(=N)n(Cc2ccccc2F)c2ccccc21 | 0.8 | 0.8 | -7.6 | 19.4 | 19.1 | -1.4
Clc1ccc(CSc2cc3c(nn2)-c2ccccc2CC3)cc1 | 0.9 | 0.8 | 29.2 | 25.0 | 7.5 | 9.0
O=C(Nc1ccccn1)c1ccc2ccccc2n1 | 1 | 1 | 15.2 | -1.0 | 2.6 | 3.2
CN1CCC2(CC1)C1CN(C)CC=C1C(C#N)=C(N)C2(C#N)C#N (configuration not stated) | 1 | 1 | 3.6 | 1.2 | 2.9 | -0.9
O=C(Cc1cccc2ccccc12)NNC(=O)c1cccs1 | 1 | 0.6 | 10.2 | 40.8 | -2.1 | 1.9
CCOC(=O)c1ccccc1NC(=O)CN(c1cccc(OC)c1)S(C)(=O)=O | 0.1 | 0 | 6.3 | 99.3* | 94.6* | -4.8
CCc1nnc(SCC(=O)NC2CCCCC2)nc1CC | 1.2 | 1 | -1.2 | 4.2 | -24.7 | -13.9
CCS(=O)(=O)N1Cc2ccccc2CC1C(=O)N1CCN(c2cccc(C)c2C)CC1 (configuration not stated) | 0.4 | 0.4 | 2.1 | 63.8* | 58.4* | 9.2
CC1=C(C(=O)Nc2ccccn2)C(c2ccc(Br)cc2)n2ncnc2N1 (configuration not stated) | 0.9 | 0.8 | -3.2 | 19.2 | 12.5 | 2.8
O=C(CSc1n[nH]c(-c2ccco2)n1)Nc1sc2c(c1C(=O)Nc1ccccc1)CCCC2 | 0.2 | 0.5 | 1.8 | 47.9 | 84.1* | 5.9
CCN(CC)S(=O)(=O)c1ccc(C)c(C)c1 | 3.4* | 0.2 | 20.9 | 82.2* | -237.2 | 1.5

Screening results deposited in PubChem by several laboratories.
